For 38 compounds, growth results are on record in PubChem BioAssay (NCI).

The panel holds about 83,000 compounds, 20% with a hit somewhere; the sample as a whole holds those more often.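 A percent growth of 40 corresponds to 60% growth inhibition; 0 means no net growth; -100 means all cells died. Active threshold: below 10.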 Unmarked numbers belong to inactive results. The source made the active and inactive calls.

For the test, the system named is SF-539 CNS. In words: NCI-60 one-dose screen, 48 h (100 = growth as untreated, 0 = no growth, -100 = all killed). As to conditions: 10 µM unless noted.
For `O=C(/C=C/c1ccc(Cl)cc1)c1ccc(NC(=O)N2CCN(c3cc4c(cc3F)c(=O)c(C(=O)O)cn4C3CC3)CC2)cc1`, the growth is 81.7%.
For `O=C(/C=C(/C=C/c1csc2ccccc12)OB(F)F)/C=C/c1csc2ccccc12`, the growth was 40.8%.
For `CN1CCN(C(=O)[C@]23CCC(C)(C)C[C@H]2C2=CC[C@@H]4[C@@]5(C)C/C(=C/c6cccnc6)C(=O)C(C)(C)[C@@H]5CC[C@@]4(C)[C@]2(C)CC3)CC1`, the growth was 80%.
As to `CC1=CCC(OC(=O)C(C)(O)CCC(O)(C(=O)OC2(C)C=CC(O)(C(C)C)CC2)C(C)C)(C(C)C)CC1` (stereo not drawn), the growth was 103%.
Regarding `NC1=NN=C(N)C1=Cc1cc2ccccc2n2nnnc12`, the growth was 102%.
Then `COc1ccc(NC(N)=NCCCOc2ccc(F)cc2)cc1`, with 71.7%; and `O=C1c2ccc3c4c(ccc(c24)C(=O)N1CCCNCc1ccccc1)C(=O)N(CCCNCc1ccccc1)C3=O`, with -69.6% (active).
Consider `O=C(NCCNc1nccc(-c2c(-c3cccc(F)c3)nc3sccn23)n1)c1ccc(Cl)cc1`, for which the growth is 90%.
For `C=C1C(=O)O[C@H]2[C@H]1CC/C(COC(=O)NCCc1c[nH]c3ccc(OC)cc13)=C\CC[C@@]1(C)O[C@@H]21`, the growth is -24.7% (active).
For the compound `COc1cc(CC(=O)c2ccc(O)c(OC)c2)ccc1O`, the growth was 103%.
Consider `CCN(CC)c1ccc(/C=N/NC(=O)CSc2nc3ccccc3c(=O)n2CCc2ccc(S(N)(=O)=O)cc2)c(O)c1`, for which the growth is 22.7%.
As to `Cc1ccc(-n2c3c(c(-c4ccccc4)c2-c2ccccc2)C2=NCCN2C=N3)cc1`, the growth is 95.4%.
Regarding `CN1CCN(C(=O)[C@]23CCC(C)(C)C[C@H]2C2=CC[C@@H]4[C@@]5(C)C/C(=C/c6ccncc6)C(=O)C(C)(C)[C@@H]5CC[C@@]4(C)[C@]2(C)CC3)CC1`, the growth is 69.3%.
As to `C=C(C)[C@@H]1CC[C@]2(C(=O)N3CCN(C)CC3)CC[C@]3(C)[C@H](CC[C@@H]4[C@@]5(C)C/C(=C/c6cccnc6)C(=O)C(C)(C)[C@@H]5CC[C@]43C)[C@@H]12`, the growth is 74.5%.
The result for `N/C(=N\C(N)=N\c1nc2ccccc2s1)c1cccc(Cl)c1` reads 99.2%.
Then `CCOC(=O)Nc1ccc(-c2ccc3c(c2)NC(=O)/C3=C\c2ccc[nH]2)cc1`, with 94%; and `CCNC(=O)Oc1ccc(/C(=C(\C)c2ccccc2)c2ccc(OCCN(CC)CC)cc2)cc1`, with 60.9%.
For `CCOC(=O)/C(C#N)=C1/NNC(=Nc2cccnc2)S1`, the growth was 102%.
Consider `COc1cccc(-c2nc3occn3c2-c2ccnc(NCCCNS(=O)(=O)c3ccc(C(F)(F)F)cc3)n2)c1`, for which the growth was 89.5%.
For the compound `CC(=O)Nc1ccc(-n2cnc3cc(-c4ccc(OCCN5CCCCC5)cc4)ccc32)cc1`, the growth was 14.4%.
Then `Cn1ccnc1C(=O)/C=C/c1ccc(CC(=O)Nc2ccc(Cl)cc2)cc1`, with -35.2% (active); and `C=CCN1C(=O)/C(=C/C(=O)OC)S/C1=N\NC(=O)c1cc2ccc1/C=C\c1ccc(cc1)/C=C\2`, with 99.7%; and `COc1ccc(/C=C(\C#N)n2nc3cccc(F)c3n2)cc1`, with 101%.
As to `N/C(=N\C(N)=N\c1nc2ccccc2s1)c1cnccn1`, the growth was 16%.
Consider `Cc1c(C(=O)NCCC(=O)NO)sc2ncnc(Nc3ccc(NC(=O)Nc4cccc(C(F)(F)F)c4)cc3)c12`, for which the growth is 79%.
The result for `O=C(Nc1ccc(-c2ccc3c(c2)NC(=O)/C3=C\c2ccc[nH]2)cc1)NC1CC1` reads 71.5%; that for `S=c1cc(S)c2cc(Br)ccc2[nH]1`, 97.7%; that for `CCCCOc1ccc(/C=N/Nc2cc(C)nc3ccc(Br)cc23)cc1`, -79.3% (active).
For `N/C(=N\C(N)=N\c1nc2ccccc2s1)c1ccnc(Br)c1`, the growth was 8.41% (active).
Consider `COc1cc(NC(C)CCCNC(=O)CCC(=O)NCCCNCCCCCCCCNCCCNC(=O)CCC(=O)NCCCC(C)Nc2cc(OC)cc3cccnc23)c2ncccc2c1` (stereo not drawn), for which the growth was 69%.
For `COc1cc2nc(-c3ccc(C(F)(F)F)cc3)cc(OCCCN3CCOCC3)c2cc1OC`, the growth is 46%.
The result for `O=C(Cn1c[n+](CC(=O)c2ccc(-c3ccccc3)cc2)c2ccccc21)Nc1cccc2cccnc12` reads 23.6%; that for `CC(Oc1ccc(C(=O)O)cc1C(F)(F)F)c1ccc(Oc2ccccc2)cn1` (stereo not drawn), 95.9%.
Then `O=C(Nc1ccc(F)cc1)Nc1ccc(NC(=O)c2cc(Cl)nc3ccccc23)cc1`, with 35.6%; and `O=C(CCN1CCCC1)Nc1ccc2c(Nc3ccc(F)cc3)c3ccccc3nc2c1`, with -74.5% (active); and `CC(Sc1nc2ccccc2c(=O)n1CCc1ccc(S(N)(=O)=O)cc1)C(=O)Nc1ccc(Cl)cc1` (stereo not drawn), with 90.8%.
Then `O=C(N/N=C/c1cc2ccccc2n2nnnc12)Nc1ccccc1`, with 106%; and `CC1(C)CC(=O)C2=C(C1)N(c1ccc(F)cc1F)C(N)=C(C#N)C2c1cc(Br)ccc1F` (stereo not drawn), with 87.8%.
